Assay results as given in PubChem BioAssay (NCATS).
Where “and” joins values, the source holds several entries; their conditions need not be identical. Identical values can stand only once. Results filed as inconclusive are left out. Calls of active or inactive are those of the source. Unless noted, calls follow the shape of the dose curve; as a rule, active = well fitted curve in the direction sought with a large enough effect; inconclusive = small, poorly fitted or top-dose-only effect, or another doubt; inactive = no such curve, though single readings can be large; an effect the other way counts as inactive or inconclusive.

How the values were obtained:
[1] = AP1 Signaling Pathway (AID 357; active = well fitted curve in either direction with a large enough effect, not every such curve was filed as active;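 also: ME-180 reporter cells stimulated with EGF at its EC50 level; % is scaled to controls: 0 for no effect and ±100 for the full control effect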); conditions: ME-180 AP-1-bla reporter, EGF-induced, beta-lactamase ratio, 5 h; at 7.69 µM (top of the series) unless noted
Summary of the method: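 A ratiometric CCF4 readout (405 nm excitation; 460 and 530 nm emission) quantified AP-1-driven beta-lactamase in ME-180 cells after 5 h with compound and EC50 EGF; AC50 values were derived for activators and inhibitors.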

[2] = biological target: Cytochrome P450 1A2 (Homo sapiens) (UniProt P05177); assay: p450-cyp1a2 (AID 410; calls by dose curve; also: potency is read from the fitted curve at half-maximal effect;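 as to activity change, negative = inhibition: -100% = full effect of reference inhibitor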)
Cytochrome P450 1A2 (Homo sapiens), sequence (P05177 whole entry, looked up): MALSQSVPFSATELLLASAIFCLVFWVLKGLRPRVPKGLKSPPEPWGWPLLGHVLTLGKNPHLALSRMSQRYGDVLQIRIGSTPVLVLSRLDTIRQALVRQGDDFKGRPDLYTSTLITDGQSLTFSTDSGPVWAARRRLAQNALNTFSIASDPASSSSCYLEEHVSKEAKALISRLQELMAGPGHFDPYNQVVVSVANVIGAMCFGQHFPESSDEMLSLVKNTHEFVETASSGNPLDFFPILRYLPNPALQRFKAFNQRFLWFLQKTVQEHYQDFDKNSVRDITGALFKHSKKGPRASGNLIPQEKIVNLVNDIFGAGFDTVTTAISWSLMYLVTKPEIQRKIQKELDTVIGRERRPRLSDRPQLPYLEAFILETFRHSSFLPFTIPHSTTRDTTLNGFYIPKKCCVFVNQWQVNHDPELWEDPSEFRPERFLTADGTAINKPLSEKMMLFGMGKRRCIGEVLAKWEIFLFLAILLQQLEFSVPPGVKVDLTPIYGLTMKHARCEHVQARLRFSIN
Summary of the method: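 20nM CYP1A2 with 100uM Luciferin-ME (at Km) in 100mM KPO4; compound preincubated 10 min, NADPH regeneration added, 60 min at room temperature. Luciferin quantified by luminescence after detection reagent; normalized to 57 uM furafylline.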

[3] = Stat Signaling Pathway (AID 446; active = well fitted curve in either direction with a large enough effect, not every such curve was filed as active;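 also: ME-180 cervical cancer cells given 40 pM IL-6 alongside compound; SIE-controlled beta-lactamase reporter measured as 460/530 nm FRET emission ratio; % is scaled to controls: 0 for no effect and ±100 for the full control effect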); conditions: ME-180 SIE beta-lactamase reporter, IL-6 stimulated, 5 h; at 7.69 µM (top of the series) unless noted
Summary of the method: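 Reporter line: ME-180 cervical carcinoma, SIE-beta-lactamase. Treatment: compound with 40 pM IL-6, 5 hrs, 37 C, in low-serum OPTI-MEM with 10 mM HEPES pH 7.3. Detection: 460/530 nm fluorescence.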

[4] = biological target: Glucocorticoid receptor (Homo sapiens) (UniProt P04150); assay: GR-GFP Redistribution (AID 450;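 active = compounds whose dose series gives a full or clear partial fitted curve of increased nuclear translocation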; also: potency is read from the fitted curve at half-maximal effect); conditions: U2OS GR-GFP nuclear translocation, laser cytometry, 2 h
Glucocorticoid receptor (Homo sapiens), sequence (P04150 whole entry, looked up, the tested form may be a part): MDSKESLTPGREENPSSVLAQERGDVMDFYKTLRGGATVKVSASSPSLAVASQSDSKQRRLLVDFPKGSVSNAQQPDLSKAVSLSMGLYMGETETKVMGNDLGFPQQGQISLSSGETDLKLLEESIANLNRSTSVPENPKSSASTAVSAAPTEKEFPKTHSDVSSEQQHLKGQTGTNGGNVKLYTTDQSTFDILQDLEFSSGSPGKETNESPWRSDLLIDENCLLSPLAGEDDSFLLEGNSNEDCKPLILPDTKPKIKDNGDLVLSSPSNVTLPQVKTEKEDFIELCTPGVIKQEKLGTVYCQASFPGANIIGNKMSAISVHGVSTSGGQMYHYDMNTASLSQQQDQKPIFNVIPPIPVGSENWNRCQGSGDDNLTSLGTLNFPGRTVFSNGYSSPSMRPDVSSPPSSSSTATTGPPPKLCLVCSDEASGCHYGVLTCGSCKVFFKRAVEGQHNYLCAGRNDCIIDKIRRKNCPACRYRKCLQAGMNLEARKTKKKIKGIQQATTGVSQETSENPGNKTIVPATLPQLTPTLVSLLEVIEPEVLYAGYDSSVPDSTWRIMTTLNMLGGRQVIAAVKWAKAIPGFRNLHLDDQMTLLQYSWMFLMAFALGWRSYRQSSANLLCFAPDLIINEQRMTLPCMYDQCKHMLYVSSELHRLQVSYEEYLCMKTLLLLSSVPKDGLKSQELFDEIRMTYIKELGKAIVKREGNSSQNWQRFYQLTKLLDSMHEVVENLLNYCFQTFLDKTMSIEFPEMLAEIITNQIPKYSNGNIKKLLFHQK

[5] = biological target: Glucocorticoid receptor (Homo sapiens) (UniProt P04150); assay: GR-EFC Redistribution (AID 451; calls by dose curve; also: potency is read from the fitted curve at half-maximal effect); conditions: CHO-K1 GR-EFC translocation, beta-gal luminescence, 2 h
Summary of the method: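 CHO-K1 cells expressing nuclear EA and GR-ED fragments of b-gal; compounds titrated up to 46 uM final, 2 h at 37 C. GR nuclear translocation read as complemented b-gal luminescence after 1 h RT detection.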

[6] = biological target: Mitogen-activated protein kinase 10 (Mus musculus) (UniProt Q61831); assay: JNK3 AlphaScreen Assay (AID 530; active = well fitted curve in either direction with a large enough effect, not every such curve was filed as active;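 also: kinase came from lysate of stimulated human HepG2 cells; signal reports phosphorylation of biotinylated GST-cJun 1-79 at Ser73 with 10 µM ATP; % is scaled to controls: 0 for no effect and ±100 for the full control effect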)
Summary of the method: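 Pre-activated (IL-1β/TNFα) JNK3 in HepG2 lysates phosphorylates biotin-GST-cJun(1-79), 10 uM ATP; anti-phospho-cJun(Ser73) AlphaScreen read at room temperature, pH 7.6 Tris buffer. Compounds pre-incubated 15 min as titrations.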

[7] = qHTS Assay for Lipid Storage Modulators (AID 1519; calls by dose curve); conditions: Drosophila S3 cells, BODIPY lipid droplet/cell ratio, laser cytometry, cells loaded with oleic acid
Summary of the method: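 Cells seeded at 5,000 per well were treated with compounds over a concentration series and loaded with oleic acid (400 uM, as added). Lipid droplet fluorescence (488 nm excitation, 500-530 nm channel) was read by laser-scanning cytometry and normalized to 20 uM Triacsin C.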

[8] = biological target: Ubiquitin carboxyl-terminal hydrolase 1 (Homo sapiens) (UniProt O94782); assay: Inhibitors of USP1/UAF1: Pilot qHTS (AID 504865);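 also: rhodamine fluorescence freed from ubiquitin-rhodamine substrate followed over time; top concentration of the series differs between compounds; % is scaled to controls: 0 for no effect and ±100 for the full control effect; nearly all actives have a fitted effect of over 35% in size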
Ubiquitin carboxyl-terminal hydrolase 1 (Homo sapiens), sequence (O94782 whole entry, looked up): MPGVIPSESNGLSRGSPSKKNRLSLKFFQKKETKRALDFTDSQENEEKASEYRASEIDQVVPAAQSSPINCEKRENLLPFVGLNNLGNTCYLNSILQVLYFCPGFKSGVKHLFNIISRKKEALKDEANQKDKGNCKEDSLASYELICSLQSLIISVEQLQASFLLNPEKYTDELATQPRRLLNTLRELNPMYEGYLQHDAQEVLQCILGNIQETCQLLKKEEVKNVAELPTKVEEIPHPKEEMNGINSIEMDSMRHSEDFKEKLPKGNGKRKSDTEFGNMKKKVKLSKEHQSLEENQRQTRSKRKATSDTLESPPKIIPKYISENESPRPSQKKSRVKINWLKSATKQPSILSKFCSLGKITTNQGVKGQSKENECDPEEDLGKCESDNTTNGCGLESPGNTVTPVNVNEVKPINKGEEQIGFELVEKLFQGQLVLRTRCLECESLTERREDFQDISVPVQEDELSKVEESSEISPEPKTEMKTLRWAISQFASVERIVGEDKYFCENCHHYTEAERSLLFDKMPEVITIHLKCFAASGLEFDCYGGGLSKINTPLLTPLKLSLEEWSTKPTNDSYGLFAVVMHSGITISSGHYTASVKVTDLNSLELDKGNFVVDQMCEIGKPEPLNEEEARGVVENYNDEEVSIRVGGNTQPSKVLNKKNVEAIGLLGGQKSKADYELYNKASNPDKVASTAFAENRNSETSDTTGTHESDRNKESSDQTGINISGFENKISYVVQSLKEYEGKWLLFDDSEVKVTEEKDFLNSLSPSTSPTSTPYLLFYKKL
Summary of the method: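 Kinetic fluorescence assay: 1nM USP1/UAF1, 15 min compound preincubation, then 150nM Ub-Rho; 480/540 nm.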

[9] = biological target: 3',5'-cyclic-AMP phosphodiesterase 4B (Homo sapiens) (UniProt Q07343); assay: qHTS Assay for Inhibitors of PDE-IV (AID 607; active = well fitted activation curve with a large enough effect in the main read-out, with a control signal flat, not every such curve was filed as active; also: % of control where 0% means no effect)
3',5'-cyclic-AMP phosphodiesterase 4B (Homo sapiens), sequence (Q07343 whole entry, looked up): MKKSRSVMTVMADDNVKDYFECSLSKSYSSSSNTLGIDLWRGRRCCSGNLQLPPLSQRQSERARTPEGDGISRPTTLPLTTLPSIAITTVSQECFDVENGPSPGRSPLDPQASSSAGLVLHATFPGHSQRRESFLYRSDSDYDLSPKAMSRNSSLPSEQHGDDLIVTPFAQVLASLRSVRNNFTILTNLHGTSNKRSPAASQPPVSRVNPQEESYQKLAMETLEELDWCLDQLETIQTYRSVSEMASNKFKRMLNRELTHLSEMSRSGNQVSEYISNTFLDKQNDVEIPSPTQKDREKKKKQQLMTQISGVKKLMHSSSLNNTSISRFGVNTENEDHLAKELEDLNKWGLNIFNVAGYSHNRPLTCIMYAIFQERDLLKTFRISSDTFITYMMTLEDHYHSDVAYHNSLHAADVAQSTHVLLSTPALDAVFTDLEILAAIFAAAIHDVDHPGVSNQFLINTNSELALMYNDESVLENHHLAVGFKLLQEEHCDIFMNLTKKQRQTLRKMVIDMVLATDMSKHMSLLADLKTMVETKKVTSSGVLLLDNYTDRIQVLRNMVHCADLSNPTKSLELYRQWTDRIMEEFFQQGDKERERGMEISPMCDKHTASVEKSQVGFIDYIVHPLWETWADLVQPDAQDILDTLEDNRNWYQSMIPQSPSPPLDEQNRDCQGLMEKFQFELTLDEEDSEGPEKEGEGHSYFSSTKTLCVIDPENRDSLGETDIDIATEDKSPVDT
Summary of the method: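 Cell-based read-out of cAMP via a modified cyclic nucleotide-gated channel and membrane potential dye (535/590 nm) in HEK293 cells expressing PDE4 endogenously. Compounds tested up to 22.9 uM final; 100 uM RO 20-1724 reference.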

[10] = biological target: ATP-dependent 6-phosphofructokinase (Trypanosoma brucei brucei) (UniProt O15648); assay: qHTS Assay to Find Inhibitors of T. brucei phosphofructokinase: hit validation (AID 492961);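 also: luminescence reports ADP formed as PFK phosphorylates fructose-6-phosphate with ATP; % is scaled to controls: 0 for no effect and ±100 for the full control effect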
ATP-dependent 6-phosphofructokinase (Trypanosoma brucei brucei), sequence (O15648 whole entry, looked up): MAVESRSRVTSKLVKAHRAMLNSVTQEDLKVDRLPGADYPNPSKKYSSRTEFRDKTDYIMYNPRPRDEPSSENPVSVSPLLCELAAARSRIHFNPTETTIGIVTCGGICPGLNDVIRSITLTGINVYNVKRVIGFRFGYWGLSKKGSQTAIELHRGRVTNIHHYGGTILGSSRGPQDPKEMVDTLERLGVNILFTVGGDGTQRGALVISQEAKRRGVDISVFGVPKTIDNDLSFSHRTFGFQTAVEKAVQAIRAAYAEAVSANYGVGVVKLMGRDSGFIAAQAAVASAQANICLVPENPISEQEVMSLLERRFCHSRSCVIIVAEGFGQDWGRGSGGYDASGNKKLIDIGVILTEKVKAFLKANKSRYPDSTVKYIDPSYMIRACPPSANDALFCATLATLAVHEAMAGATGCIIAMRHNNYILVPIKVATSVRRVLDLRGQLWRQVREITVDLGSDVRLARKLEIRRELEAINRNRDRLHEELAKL
Summary of the method: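 Compounds titrated; %activity normalized to 0x and 1x enzyme controls, curve-fitted. Readout: ADP-Glo luminescence after 45 min room-temperature reaction of 1.25 nM PFK, 0.1 mM ATP, 0.5 mM F6P, pH 8.0.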

[11] = biological target: Luciferin 4-monooxygenase (Photinus pyralis) (UniProt P08659); assay: Biochemical firefly luciferase enzyme assay for NPC (AID 624030);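 also: purified P. pyralis luciferase at 10 nM with luciferin and ATP substrate; 0% = DMSO and -100% = full luciferase inhibition by PTC124 control; nearly all actives have a fitted effect of over 70% in size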
Luciferin 4-monooxygenase (Photinus pyralis), sequence (P08659 whole entry, looked up): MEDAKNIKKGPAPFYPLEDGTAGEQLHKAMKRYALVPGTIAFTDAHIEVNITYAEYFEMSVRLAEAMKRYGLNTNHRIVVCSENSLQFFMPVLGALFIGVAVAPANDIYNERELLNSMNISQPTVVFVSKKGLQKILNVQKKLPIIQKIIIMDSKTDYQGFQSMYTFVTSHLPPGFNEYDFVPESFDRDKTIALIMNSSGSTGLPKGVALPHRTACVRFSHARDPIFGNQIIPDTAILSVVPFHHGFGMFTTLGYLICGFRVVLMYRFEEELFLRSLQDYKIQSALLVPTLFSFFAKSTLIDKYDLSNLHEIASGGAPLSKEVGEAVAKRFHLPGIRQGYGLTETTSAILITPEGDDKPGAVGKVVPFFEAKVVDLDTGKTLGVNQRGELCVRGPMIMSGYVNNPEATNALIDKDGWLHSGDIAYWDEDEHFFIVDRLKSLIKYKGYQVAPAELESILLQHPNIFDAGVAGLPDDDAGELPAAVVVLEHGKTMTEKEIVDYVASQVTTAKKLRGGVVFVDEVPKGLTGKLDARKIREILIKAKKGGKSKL
Summary of the method: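 Purified P. pyralis luciferase at 10 nM in 50 mM Tris Acetate (final), luminescence read within 5 minutes of enzyme addition to compounds. Activity normalised to PTC124 versus DMSO; concentration-response curves classed by r2, magnitude and activity.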

[12] = qHTS profiling for inhibitors of Plasmodium falciparum proliferation (AID 504749);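 also: 0% = DMSO vehicle and full inhibition = artemisinin control; nearly all actives have a fitted effect of over 60% in size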; conditions: P. falciparum in erythrocytes, SYBR Green DNA, 72 h, at 12.8 µM (top of the series)
Summary of the method: (§1)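 P. falciparum-infected erythrocytes (0.3% parasitemia, 2.5% hematocrit) incubated with compound 72 h at 37 C, 5% CO2. Parasite DNA detected by SYBR Green after lysis, overnight at room temperature; normalised to 0.29 uM artemisinin and DMSO.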

CP238 = assay: as above; conditions: P. falciparum in erythrocytes, SYBR Green DNA, 72 h; series mostly up to 12.8 µM
Summary of the method: as §1

CP262 = assay: as above; conditions: P. falciparum in erythrocytes, SYBR Green DNA, 72 h; series mostly up to 12.8 µM
Summary of the method: as §1

CP325 = assay: as above; conditions: P. falciparum in erythrocytes, SYBR Green DNA, 72 h; series mostly up to 12.8 µM
Summary of the method: as §1

ECU = assay: as above; conditions: P. falciparum in erythrocytes, SYBR Green DNA, 72 h; series mostly up to 12.8 µM
Summary of the method: as §1

FAB9 = assay: as above; conditions: P. falciparum in erythrocytes, SYBR Green DNA, 72 h; series mostly up to 12.8 µM
Summary of the method: as §1

HB3 = assay: as above; conditions: P. falciparum in erythrocytes, SYBR Green DNA, 72 h; series mostly up to 12.8 µM
Summary of the method: as §1

JCK = assay: as above; conditions: P. falciparum in erythrocytes, SYBR Green DNA, 72 h; series mostly up to 12.8 µM
Summary of the method: as §1

[13] = NFAT Signaling Pathway (AID 444; active = well fitted curve in either direction with a large enough effect, not every such curve was filed as active); conditions: Jurkat NFAT-bla M1, carbachol, beta-lactamase ratio, 5 h; at 7.69 µM (top of the series) unless noted
Summary of the method: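 Jurkat cells with NFAT-driven β-lactamase reporter and co-expressed M1 receptor, stimulated with carbachol (final 1 uM, ~EC50), compound titration, 5 h at 37 °C. CCF4 loaded 1 h at RT; 460/530 nm ratio gave %activity and AC50.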

[14] = measured here: cell count channel max response
[15] = measured here: lipid channel max response

CCCN1C[C@H](CSC)C[C@H]2c3cccc4[nH]cc(c34)C[C@@H]21
activity change, negative = inhibition [1]: -5.45% [at 17.2 µM] (inactive)
Potency [2]: 3.16 µM (active) and 1.58 µM (active)
activity, negative = inhibition [3]: 6.37% [at 17.2 µM] (inactive)
Potency [4]: > 20.6 µM (inactive) and > 46 µM (inactive)
Potency [5]: > 20.6 µM (inactive) and > 46 µM (inactive)
Potency [6]: inactive
activity change, negative = inhibition ([7]; at 25.7 µM (top of the series)): -0.938% (inactive)
max response [7, 14]: -9.01%
max response [7, 15]: -9.12%

N=c1ccn2c(n1)OC1C(O)C(CO)OC12 (configuration not stated)
activity change, negative = inhibition ([7]; at 57.5 µM (top of the series)): 3.87% (inactive) and 5.45% (inactive)
max response [7, 14]: 0.631% and 1.94%
max response [7, 15]: 7.88% and 22.5%
Potency [8]: inactive

C[N+]1(C)CCC[C@@H](OC(=O)C(O)(c2ccccc2)c2ccccc2)C1
activity change, negative = inhibition [1]: 3.62% [at 17.2 µM] (inactive)
Potency [2]: inactive
activity, negative = inhibition [3]: 11.2% [at 17.2 µM] (inactive)
Potency [4]: > 20.6 µM (inactive)
Potency [5]: > 20.6 µM (inactive)
Potency [6]: inactive
Potency [9]: inactive
activity change, negative = inhibition ([7]; at 25.7 µM (top of the series)): -3.46% (inactive)
max response [7, 14]: -12.3%
max response [7, 15]: -16.2%
outcome [10]: inactive
Potency [8]: inactive
outcome [11]: inactive
activity, negative = inhibition ([12]; parasite line A): 9.41% (inactive)
activity, negative = inhibition ([12]; parasite line B): 6.69% (inactive)
Potency (CP238): inactive
Potency (CP262): inactive
Potency (CP325): inactive
Potency (ECU): inactive
Potency (FAB9): inactive
Potency (HB3): inactive
Potency (JCK): inactive

C/C=C\C(=O)N(CC)c1ccccc1C
activity change, negative = inhibition [1]: -1.59% [at 17.2 µM] (inactive)
Potency [2]: inactive
activity change, negative = inhibition [13]: -0.257% [at 17.2 µM] (inactive)
activity, negative = inhibition [3]: 4.14% [at 17.2 µM] (inactive)
Potency [4]: > 20.6 µM (inactive)
Potency [5]: > 20.6 µM (inactive)
Potency [6]: inactive
Potency [9]: inactive
activity change, negative = inhibition ([7]; at 25.7 µM (top of the series)): -4.01% (inactive)
max response [7, 14]: -15.1%
max response [7, 15]: -17.7%
outcome [10]: inactive
outcome [11]: inactive
activity, negative = inhibition ([12]; parasite line A): 6.96% (inactive)
activity, negative = inhibition ([12]; parasite line B): 1.34% (inactive)
Potency (CP238): inactive
Potency (CP262): inactive
Potency (CP325): inactive
Potency (ECU): inactive
Potency (FAB9): inactive
Potency (HB3): inactive
Potency (JCK): inactive
